Values joined by “and” are separate entries in the source; they are usually repeats but may differ in a detail not shown here. Equal entries are not always repeated. Screen size: about 5,500 compounds; about 2,000 (36%) were called active. Not shown: some 18% with an inconclusive outcome. Rule as the data show it: active = normalized growth mostly below about 0.91 (no sharp cut-off); inconclusive = no clear call, values can overlap the other calls; inactive = mostly above about 0.92. The list shows a part of the results.
Assay: chemical genetic growth profiling, strain panel (AID 1159580);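 also: tested at 20 µM; growth read once vehicle control cultures reached saturation at 30 °C; 1 = growth at the plate median or of vehicle wells; lower values mean less growth of the strain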
Conditions: S. cerevisiae deletion strains, growth OD

Measured: normalized growth

c1ccc([C@H]2CN3CCSC3=N2)cc1
inactive: locus YAL013W, strain DEP1, active compounds read low 1.01 | locus YAL021C, strain ccr4, active compounds read low 1.01 | locus YAL026C, strain drs2, active compounds read low 1.01 | locus YAL030W, strain snc1, active compounds read low 1.01 | locus YBL061C, strain skt5, active compounds read low 1.01 | locus YBR009C, strain hhf1, active compounds read low 1.01 | locus YBR021W, strain FUR4, active compounds read low 0.956 | locus YBR023C, strain chs3, active compounds read low 1.01 | locus YBR171W, strain sec66, active compounds read low 1.02 | locus YBR229C, strain ROT2, active compounds read low 1.01 | locus YBR231C, strain swc5, active compounds read low 1 | locus YBR279W, strain paf1, active compounds read low 1.02 | locus YCL011C, strain gbp2, active compounds read low 1.01 | locus YCL016C, strain dcc1, active compounds read low 1.01 | locus YCL029C, strain bik1, active compounds read low 1.01 | locus YCL061C, strain MRC1, active compounds read low 0.996 | locus YCL069W, strain vba3, active compounds read low 1 | locus YCR088W, strain abp1, active compounds read low 1 | locus YDL005C, strain med2, active compounds read low 0.976 | locus YDL035C, strain GPR1, active compounds read low 1.01 | locus YDL040C, strain nat1, active compounds read low 1.01 | locus YDL074C, strain BRE1, active compounds read low 1 | locus YDL101C, strain DUN1, active compounds read low 1 | locus YDL134C, strain PPH21, active compounds read low 1.01 | locus YDL185W, strain tfp1, active compounds read low 1.02 | locus YDL192W, strain arf1, active compounds read low 1 | locus YDR001C, strain nth1, active compounds read low 0.995 | locus YDR069C, strain doa4, active compounds read low 0.996 | locus YDR101C, strain arx1, active compounds read low 1 | locus YDR137W, strain rgp1, active compounds read low 1.04 | locus YDR150W, strain NUM1, active compounds read low 1.01 | locus YDR159W, strain sac3, active compounds read low 0.944 | locus YDR162C, strain NBP2, active compounds read low 0.999 | locus YDR195W, strain ref2 1 | locus YDR297W, strain sur2, active compounds read low 1.01 | locus YDR318W, strain mcm21, active compounds read low 0.993 | locus YDR334W, strain swr1, active compounds read low 0.984 | locus YDR335W, strain msn5, active compounds read low 0.987 | locus YDR388W, active compounds read low 1.01 | locus YDR392W, strain spt3, active compounds read low 1.01 | locus YDR502C, strain sam2, active compounds read low 0.993 | locus YEL003W, strain gim4, active compounds read low 1.01 | locus YEL037C, strain rad23, active compounds read low 1 | locus YEL061C, strain CIN8 (second series), active compounds read low 0.996 | locus YEL061C, strain CIN8, active compounds read low 1 | locus YER015W, strain faa2, active compounds read low 1.01 | locus YER016W, strain bim1, active compounds read low 1.01 | locus YER110C, active compounds read low 1.02 | locus YER111C, strain swi4, active compounds read low 1.01 | locus YER155C, strain BEM2 (second series), active compounds read low 1.01 | locus YER155C, strain BEM2, active compounds read low 0.999 | locus YER167W, strain BCK2, active compounds read low 1.01 | locus YFR010W, strain ubp6, active compounds read low 0.981 | locus YGL078C, strain dbp3, active compounds read low 1 | locus YGL086W, strain mad1, active compounds read low 1.01 | locus YGL167C, strain pmr1, active compounds read low 1 | locus YGL173C, strain kem1, active compounds read low 1.01 | locus YGL227W, strain vid30, active compounds read low 1.02 | locus YGL240W, strain doc1, active compounds read low 1 | locus YGL248W, strain PDE1, active compounds read low 1 | locus YGL253W, strain hxk2, active compounds read low 1.01 | locus YGR078C, strain PAC10, active compounds read low 1 | locus YGR135W, strain pre9, active compounds read low 0.988 | locus YGR229C, strain SMI1, active compounds read low 0.994 | locus YGR252W, strain gcn5, active compounds read low 1.02 | locus YHR013C, strain ard1, active compounds read low 1.02 | locus YHR027C, strain rpn1, active compounds read low 1.01 | locus YHR030C, strain SLT2, active compounds read low 1.01 | locus YHR079C, strain IRE1 (second series), active compounds read low 1 | locus YHR079C, strain IRE1, active compounds read low 1.03 | locus YHR094C, strain hxt1, active compounds read low 1 | locus YHR129C, strain ARP1, active compounds read low 1.03 | locus YHR142W, strain chs7, active compounds read low 1.05 | locus YHR200W, strain rpn10, active compounds read low 1 | locus YIL066C, strain RNR3, active compounds read low 1.02 | locus YIL073C, strain SPO22, active compounds read low 1.05 | locus YIL125W, strain kgd1, active compounds read low 1.01 | locus YIR030C, strain dcg1, active compounds read low 1.01 | locus YJL092W, strain hpr5, active compounds read low 1 | locus YJL095W, strain BCK1 (second series), active compounds read low 1.01 | locus YJL095W, strain BCK1, active compounds read low 1.01 and 1.05 | locus YJL115W, strain asf1, active compounds read low 0.997 | locus YJL129C, strain trk1, active compounds read low 1.02 | locus YJL134W, strain LCB3, active compounds read low 1.01 | locus YJL154C, strain vps35, active compounds read low 1.01 | locus YJL164C, strain tpk1, active compounds read low 0.983 | locus YJL166W, strain qcr8, active compounds read low 1.01 | locus YJL168C, strain set2, active compounds read low 1.01 | locus YJL187C, strain SWE1 (second series), active compounds read low 1.01 | locus YJL187C, strain SWE1, active compounds read low 1 | locus YJR043C, strain POL32, active compounds read low 1.02 | locus YJR066W, strain TOR1, active compounds read low 0.976
